Laboratory results: PubChem BioAssay (NCI)
This is part of a sample that, as a whole, favours compounds with a hit. Of some 83,000 tested, about 20% had one in any assay.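 Plates (96-well) were seeded with cells, treated with compound at one concentration, and incubated for 48 hours before percent growth was determined.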 Values without a mark were called inactive. Active and inactive are the calls of the source. How the source made its calls: active means growth percent below 10; inactive means the rest.

Key:
Experiment in all cases: NCI-60 one-dose screen, 48 h (100 = growth as untreated, 0 = no growth, -100 = all killed)
DU-145 prostate = settings: 10 µM unless noted
K-562 leukemia = settings: 10 µM unless noted
MALME-3M melanoma = settings: 10 µM unless noted
MDA-MB-231 breast = settings: 10 µM unless noted
RXF 393 renal = settings: 10 µM unless noted
SF-268 CNS = settings: 10 µM unless noted
SF-295 CNS = settings: 10 µM unless noted
SF-539 CNS = settings: 10 µM unless noted
UACC-257 melanoma = settings: 10 µM unless noted
M14 melanoma = settings: 10 µM unless noted
HCT-15 colon = settings: 10 µM unless noted
HT29 colon = settings: 10 µM unless noted
SNB-75 CNS = settings: 10 µM unless noted
SNB-19 CNS = settings: 10 µM unless noted
U251 CNS = settings: 10 µM unless noted
PC-3 prostate = settings: 10 µM unless noted
SK-MEL-5 melanoma = settings: 10 µM unless noted
UACC-62 melanoma = settings: 10 µM unless noted
LOX IMVI melanoma = settings: 10 µM
SK-MEL-28 melanoma = settings: 10 µM unless noted

Structure (SMILES)	growth (DU-145 prostate)	growth (K-562 leukemia)	growth (MALME-3M melanoma)	growth (MDA-MB-231 breast)	growth (RXF 393 renal)	growth (SF-268 CNS)	growth (SF-295 CNS)	growth (SF-539 CNS)	growth (UACC-257 melanoma)	growth (M14 melanoma)	growth (HCT-15 colon)	growth (HT29 colon)	growth (SNB-75 CNS)	growth (SNB-19 CNS)	growth (U251 CNS)	growth (PC-3 prostate)	growth (SK-MEL-5 melanoma)	growth (UACC-62 melanoma)	growth (LOX IMVI melanoma) [%]	growth (SK-MEL-28 melanoma)
CC(=O)c1cccs1	109%	108%	115%	101%	96.6%	103%	97.3%	95.6%	96.3%	102%	99.5%	99.8%	96%	102%	101%	98.3%	110%	94.2%	93.1	98.1%
c1ccc2c(NCCCN3CCN(CCCNc4c5ccccc5nc5ccccc45)CC3)c3ccccc3nc2c1	-63.4% [100 µM] (active)	-10.1% [100 µM] (active)	-69.7% [100 µM] (active)	-40.3% [100 µM] (active)	-90.3% [100 µM] (active)	-34.9% [100 µM] (active)	-48.1% [100 µM] (active)	-79.2% [100 µM] (active)	-36.4% [100 µM] (active)	-81% [100 µM] (active)	2.79% [100 µM] (active)	-37.3% [100 µM] (active)	-91% [100 µM] (active)	-21.1% [100 µM] (active)	-19.4% [100 µM] (active)	-33.1% [100 µM] (active)	-70.3% [100 µM] (active)	-88.5% [100 µM] (active)		-72.3% [100 µM] (active)
C=CCC(O)C=C (stereo unspecified)	111%	91.4%	80.7%	108%	107%	111%	99.6%	104%	93.5%	104%	101%	110%	99.3%	101%	102%	101%	102%	104%	97.3	105%
O=C(Nc1c(Cl)cc(Cl)cc1Cl)ON=C1CCCCC1	94.9%	105%	101%	101%	116%	91.7%	102%	97.4%	102%	111%	102%	104%	94.4%	108%	104%	114%	101%	98.7%		106%
O=C1C=C[C@H](O)[C@@]2(CO)O[C@@H]12	95.6%	4.07% (active)	77.7%	105%	23.1%	100%	109%	70.1%	108%	85.9%	104%	53.9%	81%	100%	91.4%	82.3%	100%	65.8%	66.7	42.1%
CC(C)C1CCC(C)C(O)C1 (stereo unspecified)	106%	103%	109%	93.9%	108%	100%	100%	100%	85.6%	101%	107%	105%	91.1%	99.6%	89%	89%	105%		99.6	110%
CCCNS(=O)(=O)c1ccc(Cl)cc1	109%	104%	105%	102%	114%	106%	87.8%	98.1%	101%	101%	99.6%	101%	93.4%	104%	99.3%	92.9%	105%		101	108%
CCCCOC(=O)c1ccccc1O	120%	131%	104%	104%	161%	117%	110%	106%	99.4%	117%	104%	111%	85.9%	102%	100%	101%	104%		100	113%
NCCCN1CCCC1=O	114%	114%	99.1%	108%	122%	113%	111%	109%	97.3%	113%	116%	112%	116%	95.3%	108%	96.9%	100%	96.4%		111%
O=C(Nc1cccc(Cl)c1)c1ccc(Cl)cc1Cl	99.3%	90.9%	96.6%	97.9%	110%	96.2%	94.6%	103%	99.7%	93.7%	96.3%	86.5%	84.7%	96.9%	90.7%	82.2%	96.1%		98.5	101%
NCC(O)C(O)C(O)C(O)CO (stereo unspecified)	101%	103%	90.5%	91.9%	109%	96.2%	106%	101%	85%	93.9%	106%	95.9%	91.8%	104%	90.5%	81.4%	101%		97.8	108%
CC1(C)OC(=O)CC1=O	109%	92.2%	105%	104%	103%	103%	106%	102%	89.4%	93.9%	110%	93.5%	93.5%	105%	83.2%	81.5%	98.7%		96.9	109%
Cc1ccc(C2CCCCC2)cc1Br	105%	100%	100%	97.4%	105%	99.5%	95.5%	101%	88.8%	98.6%	100%	95.8%	98.4%	95.6%	88.1%	94%	102%		103	101%
C/C(=N\Nc1ccc([N+](=O)[O-])cc1[N+](=O)[O-])c1ccc(Br)cc1	103%	98.7%	107%	91.5%	106%	97.2%	94.4%	106%	87.9%	106%	97.5%	92.2%	104%	97.8%	92.2%	91.2%	100%		95.8	107%
O=C(Oc1ccccc1Cl)c1ccc(Cl)cc1Cl	110%	99.6%	103%	98.3%	102%	105%	95.1%	95.6%	94.3%	98.1%	103%	105%	91.8%	99.6%	89.5%	93.6%	102%		104	109%
C/C(=N\O)c1ccccn1	106%	106%	108%	101%	108%	96.8%	102%	103%	86.3%	105%	102%	97.3%	96.9%	95.2%	88.8%	94.3%	105%		99.1	110%
NNc1ncccn1	116%	102%	118%	100%	120%	103%	108%	105%	104%	108%	106%	91.8%	80.2%	111%	102%	106%	115%		96.9	106%
O=C(NCc1ccccc1)c1cccc([N+](=O)[O-])c1	104%	102%	90.5%	91.1%	104%	92.6%	104%	102%	88%	107%	104%	97.8%	101%	95.1%	89.1%	88.9%	103%		105	114%
O=[n+]1ccn([O-])c2ccccc21	105%	109%	98.3%	94.6%	89.5%	95.8%	107%	99.1%	133%	96.7%	110%	108%	92%	102%	100%	92.1%	93.2%		97.4	108%
NNC(=O)c1ccccc1N	120%	118%	110%	113%	40.6%	114%	110%	112%	93.9%	106%	110%	106%	87.9%	114%	106%	101%	107%		105	117%
Nc1ccc(F)cc1F	110%	107%	111%	93.7%	92.2%	109%	104%	94.3%	111%	101%	108%	106%	97.1%	109%	106%	89.1%		100%	102	92.7%
Nc1c(O)c(S(=O)(=O)O)c(O)c2c1C(=O)c1ccccc1C2=O	21.4%	22.1%	-0.703% (active)	42.3%	75.3%	45.9%	12.8%	61.6%	1.57% (active)	35%	15.9%	14%	24.7%	26.2%	20.2%	23.8%	5.72% (active)	34.6%		42.5%
